Hit rate of the full screen: of about 93,000 compounds, about 160 (0.17%) were called active.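 The calls were made as follows: active = cell count reduction exceeding the screen mean by over 5 SD, scaled to untreated wells per plate (cut at about 78% in these data); inactive = the rest.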 For the sample, actives were picked, then their nearest neighbours and some compounds at random.
Experiment: HUVEC nuclei count loss under TNFa – imaging, Hoechst nuclei count, cytotoxicity control for VCAM1 expression modulator project, primary screen (AID 848);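 also: cells counted after 24 h of TNF alpha exposure following the 1 h pretreatment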
Conditions: HUVEC TNFalpha-stimulated, at 2 µM, stronger effect = higher value

Row | Structure (SMILES) | cell count reduction
1 | Cc1ccc(CNC(=O)CCNC(=O)Cn2ccc3ccccc3c2=O)cc1 | -15.5% (inactive)
2 | O=C(CCC(=O)OCc1cccc(C(=O)Oc2ccccc2)c1)Nc1cccc2ccccc12 | -13% (inactive)
3 | COc1ccc(/C=C(\NC(=O)c2ccc(OC)c(OC)c2)C(=O)NCCc2c[nH]c3ccccc23)cc1 | -3.8% (inactive)
4 | C(=N/N1CCN(c2ccccc2)CC1)/c1cccs1 | -6.5% (inactive)
5 | CCCCNC(=O)CSc1nc2ccc(NC(=O)CSc3nnc(COc4ccccc4C)n3C)cc2s1 | -20.8% (inactive)
6 | CCOC(=O)N1CCC(N(CCOC)C(=O)Nc2ccc(C)c(C)c2)CC1 | 10.5% (inactive)
7 | CC1CC(C)CN(C(=O)CSc2nnc(CSc3ncccn3)n2C)C1 (configuration not stated) | -24.8% (inactive)
8 | COC(=O)CNC(=O)c1ccccc1[N+](=O)[O-] | -19.5% (inactive)
9 | Cc1c(NC(=O)CCCOc2ccccc2)cccc1[N+](=O)[O-] | 15.7% (inactive)
10 | COc1ccc2c(Cl)c(C(=O)NCc3ccco3)sc2c1 | -12% (inactive)
11 | COc1cc(/C=C(/NC(=O)c2ccccc2)C(=O)Nc2cccc(O)c2)c([N+](=O)[O-])cc1OC | -6.3% (inactive)
12 | Cc1ccc(S(=O)(=O)N(CC(=O)NCCSC2CCCCC2)c2ccccc2F)cc1 | -49.8% (inactive)
13 | COCCCNCC(=O)Nc1sc(C)c(C)c1C(=O)OC | -27.9% (inactive)
14 | Cc1ccc(S(=O)(=O)N(CC(=O)N2CCc3ccccc3C2)c2cccc(Cl)c2)cc1 | 0% (inactive)
15 | CSc1ccc(C#N)cc1NC(=O)c1ccc(Cl)cc1 | -0.4% (inactive)
16 | O=C(NNS(=O)(=O)c1ccc(Cl)cc1)C1CCN(Cc2ccccc2)CC1 | -18.3% (inactive)
17 | COc1c(Cl)cc(C(=O)Nc2ccc(Cl)cn2)cc1Cl | -4.4% (inactive)
18 | COc1ccc(CC(=O)Nc2ccc(-c3nnc(-c4ccc(C)cc4)o3)cc2)cc1 | -17.7% (inactive)
19 | COc1ccc(NS(=O)(=O)c2ccc(NC(=S)NC(=O)CC(C)C)cc2)cc1 | -22.5% (inactive)

Row | Structure (SMILES) | cell count reduction
20 | COc1ccc(CCNC(=S)NC(=O)/C=C/c2ccc(C)cc2)cc1OC | -29.7% (inactive)
21 | O=C1CSC(c2ccccc2)N1c1nc(-c2ccc(Cl)cc2Cl)cs1 (configuration not stated) | 12.4% (inactive)
22 | COC(=O)c1ccc(C(=O)Nc2cc(Cl)ccc2Cl)cc1NC(=O)c1ccccc1C | -7.7% (inactive)
23 | Cc1nn(Cc2ccccc2Cl)c(C)c1NC(=O)Cn1nc([N+](=O)[O-])c(Cl)c1C | 10.2% (inactive)
24 | Cc1n[nH]c(=S)n1/N=C/c1ccc(Br)o1 | -5.8% (inactive)
25 | COc1ccc(Oc2coc3cc(OC(=O)c4cncc(Br)c4)ccc3c2=O)cc1 | 7% (inactive)
26 | CCC(=O)NCCc1nc2ccccc2n1CC | 14.3% (inactive)
27 | CNC(=S)NNC(=O)c1sccc1OCc1ccccc1 | -14.5% (inactive)
28 | CN(C)C(CNC(=O)CCCOc1ccccc1)c1ccco1 (configuration not stated) | -22.1% (inactive)
29 | CC1CN(c2nc(-c3ccccc3)nnc2-c2ccccc2)CC(C)O1 (configuration not stated) | -11% (inactive)
30 | C=CCn1c(-c2ccc(Cl)cc2)ccc(C#N)c1=O | 4.1% (inactive)
31 | Cc1ccc(-n2c(CNc3ccc(F)cc3)nnc2SCC(=O)N2CCOCC2)cc1 | -20.7% (inactive)
32 | COc1ccccc1-c1n[nH]c2c1[C@H](C)CC[C@H]2C(C)C | -1.8% (inactive)
33 | O=C(NC1CC1)c1ccc2c(c1)NC(=O)c1ccccc1S2 | -13.8% (inactive)
34 | Cc1ccc(NC(=S)NCCN2CCOCC2)cc1 | -14.3% (inactive)
35 | O=C(Cc1ccc(S(=O)(=O)N2CCCC2)s1)NC1CCCCCC1 | -12.9% (inactive)
36 | Cc1cc([N+](=O)[O-])c(N2CCC[C@@H]2C(=O)O)c([N+](=O)[O-])c1 | -11.9% (inactive)
37 | CC(=O)N/C(=C/c1ccc(Cl)cc1)C(=O)NCCc1c[nH]c2ccccc12 | -23.5% (inactive)
38 | Cc1ccc(N2CCN(C3=NC(=O)/C(=C\c4cccs4)S3)CC2)cc1 | -5.4% (inactive)

Row | Structure (SMILES) | cell count reduction
39 | CC(C)C(=O)Nc1cccc(NC(=S)NC(=O)C(c2ccccc2)c2ccccc2)c1 | -31.2% (inactive)
40 | CCc1ccc(NC(=O)CN2C(=O)CSC2=O)cc1 | -18.2% (inactive)
41 | Cc1ccc(NC(=S)NC(=O)c2ccc(-c3ccccc3)cc2)c(C)c1 | -14.1% (inactive)
42 | Cc1cc(C)n2nc(C(=O)NC(C)(C)C)nc2n1 | 14.4% (inactive)
43 | CCC(=O)NNc1cc(=O)c2c(=O)n(C)c(=O)n(C)c2[nH]1 | 13% (inactive)
44 | Cc1ccc(NC(=O)CN2CCc3ccccc3C2)cc1 | -11.7% (inactive)
45 | CCOc1cc(CNCCN(C)C)c(Cl)cc1OCC(=O)NCCc1ccccc1 | 8.2% (inactive)
46 | COc1ccc(C(=O)NC(=S)Nc2ccccc2N2CCN(S(C)(=O)=O)CC2)cc1OC | -26.7% (inactive)
47 | C=CCNc1cnn(-c2ccc(C)cc2)c(=O)c1Cl | -7.9% (inactive)
48 | COc1cccc(NC(=O)Cc2ccc(C)cc2)c1 | -6.5% (inactive)
49 | NC(=O)C1(N2CCCCC2)CCN(C(=S)Nc2ccc(Cl)cc2)CC1 | 5.1% (inactive)
50 | CCC(c1nnnn1C(C)(C)C)N(Cc1cc2cccc(C)c2n2nnnc12)C1CCCC1 (configuration not stated) | -17% (inactive)
51 | CCSc1nnc(-c2cc3c(s2)-c2ccccc2CC3)o1 | -4.1% (inactive)
52 | COc1ccc(CC(=O)Nc2sc(Cc3ccccc3)c(C)c2C(N)=O)cc1 | -1.7% (inactive)
53 | O=C1c2ccccc2C(=O)N1CC1c2ccccc2CCN1S(=O)(=O)c1ccccc1 (configuration not stated) | -14.8% (inactive)
54 | Cc1cc2[nH]ncc2cc1NC(=S)NC(=O)c1ccccc1 | -6% (inactive)
55 | O=C(NN1C(=O)C2C3C=CC(C4CC34)C2C1=O)c1ccc(Cl)cc1 (configuration not stated) | 5.4% (inactive)
56 | O=C1CCN(C(=O)Nc2ccccc2)N1 | -11.8% (inactive)
57 | CSCc1cc(N(C)C)nc(SCc2ccc(Cl)cc2Cl)n1 | -3% (inactive)

Reference: PubChem BioAssay AID848 (Columbia University Molecular Screening Center, 2007)
